The structures appear in SMILES notation. In all, about 69,000 compounds went through this assay and about 8,600 (12%) showed an effect of 50% or more. Only a selection was taken, and strong results are over-represented in it overall.

The record followed here is ChEMBL document CHEMBL4513216, “Probing the Open Global Health Chemical Diversity Library for Multistage-Active Starting Points for Next-Generation Antimalarials” (ACS Infect Dis, 2020).

This assay relates to Plasmodium berghei. Description: Screen against P. berghei liver stage (PbLuc), transformed with Luciferase, at 10uM. In kind it is functional, HepG2. As to conditions: tested at 10 uM.
On to `CN1CCN(C2COC3(CCN(c4ccc(C#N)cc4)CC3)C2)CC1` (stereo unspecified), for which the INHIBITION came out at 39.5%. Consider `C[C@@H]1CN(C(=O)NC2CC2)C[C@]12CCN(c1ccsc1)C2=O`, for which the INHIBITION was 17.1%. The figure for `Cc1cccnc1C(Cc1ccsc1)NCc1cnc(N(C)C)nc1` (stereo unspecified) is -2.495%; for `CC(=O)N1CCCCCC1C1CCN(Cc2nnc(C(C)(C)C)o2)CC1` (stereo unspecified) it is 66.5%. Take `Cn1cc(CN2CCCC3(CCN(c4nncs4)C3)C2)cn1` (stereo unspecified): the INHIBITION was 22.4%. As for `CN(Cc1csc(-c2cccs2)n1)CC(O)CO` (stereo unspecified), the INHIBITION came out at 51.5%. As to `O=C1CC(c2ccsc2)c2snc(C(=O)O)c2N1` (stereo unspecified), the INHIBITION came out at 72.6%. For the compound `Cc1cc2c(=O)n3c(nc2s1)CCN(C(=O)c1sc(C)nc1C)CC3`, the INHIBITION was found to be 80.9%. In the case of `Cc1[nH]c2ccccc2c1CCNc1ncnc2c1CCNCC2`, the INHIBITION worked out at 72.1%. Take `CC(C(=O)N1CCCCC1)n1nc(-c2cccs2)cc(N)c1=O` (stereo unspecified): the INHIBITION is 23%. Consider `CC(C)OC(=O)NCc1ccc(NCc2cnn(C(C)(C)C)c2)cc1`, for which the INHIBITION stood at 18.9%. For `COC(=O)c1ccc(CN[C@@H]2COC[C@H]2Cc2cc(C)no2)cc1`, the INHIBITION is listed as 0.301%.

On to `Cc1cccc(OCC2CCCN(C(=O)CCn3ccccc3=O)C2)c1` (stereo unspecified), for which the INHIBITION worked out at -10.2%. The figure for `N#Cc1ccccc1N1CCN(C(=O)NCC(=O)N2CCCC2)CC1` is -9.1%. `Cc1cccc2sc(NC(=O)CN3CCCC4(CC3)CNC(=O)O4)nc12` (stereo unspecified): the INHIBITION turned out to be 38.7%. On to `Cc1ccc(CN2CC[C@H]3C[C@H](c4nc(C5CC5)cs4)O[C@@H]3C2)o1`, for which the INHIBITION came out at 21.3%. Regarding `CCN1CC(c2ccccc2)CC2(CCN(Cc3ncc[nH]3)CC2)C1` (stereo unspecified), the INHIBITION is on record as 42.1%. Take `NC(=O)c1cc(C2CCCN(C(=O)CCc3ccncc3)C2)n[nH]1` (stereo unspecified): the INHIBITION is recorded as -51.5%.

Regarding `O=C(c1ccco1)N1CC[C@H]2[C@H]1CCN2CC1CCOCC1`, the INHIBITION is recorded as 25%. As for `CCc1nc2n(n1)CC(NCC1=Cc3ccc(OC)cc3OC1)CC2` (stereo unspecified), the INHIBITION is 32.3%.

In the case of `COc1ccc2c(c1)C(=O)NC1(CC2)CCN(Cc2ccc(F)cc2)C1` (stereo unspecified), the INHIBITION came to 13.621%. Regarding `CC(C)CN1C[C@@H](C(=O)O)C[C@@H](C(=O)NCc2ccncc2)C1`, the INHIBITION is listed as 2.79%. As for `CN1CC(=O)N(c2ccccc2)CC12CCN(Cc1nccs1)C2` (stereo unspecified), the INHIBITION was determined as -35.9%. The figure for `O=C(Cc1csc(-c2ccco2)n1)N1CCN(c2ccccc2O)CC1` is -44.3%. As for `CN(C)c1ncccc1CNS(=O)(=O)c1ccccc1F`, the INHIBITION is on record as 34.7%. As for `O=C(N[C@@H]1CCN(Cc2cccc3nonc23)C[C@H]1O)c1cccnc1`, the INHIBITION worked out at 12.9%. `CN1CCN(C(=O)c2cc(-c3cccs3)cs2)CC1`: the INHIBITION came to -11.4%.

On to `CS(=O)(=O)c1nnc(NC(=O)CCc2cc(F)ccc2F)[nH]1`, for which the INHIBITION is given as 43.7%. As to `c1cnc(N2CCOCC3(C2)CN(c2nccs2)CCO3)nc1` (stereo unspecified), the INHIBITION came out at 44.8%.

As to `O=C(c1cccnc1)N1C[C@H]2CN(Cc3cccc(F)c3)C(=O)[C@H]2C1`, the INHIBITION is reported as -55.2%. On to `Cc1ccc(C(=O)N(C)Cc2cc(Br)cs2)c(=O)[nH]1`, for which the INHIBITION is 15%.

Take `CN(Cc1ccsc1)C(=O)c1ccc(S(=O)(=O)NC(C)(C)C)cc1`: the INHIBITION came out at -61.4%. On to `CCn1ncnc1CN1CCC(CNC(=O)c2cccnc2O)C1` (stereo unspecified), for which the INHIBITION was found to be -11.3%. For `COc1ccc(-n2cc3[nH]c(=O)[nH]n3c2=O)cc1` the value was 3.68%.

`Cc1nn(-c2ccccc2)nc1C(=O)N1CCCC(n2cccn2)C1` (stereo unspecified): the INHIBITION was found to be 17.4%.

Consider `CCc1c(C)nc(C)nc1N1CCC(NCCSc2nnnn2C)CC1`, for which the INHIBITION came out at 36.2%. For `Cc1c(CN2C[C@H](O)[C@@H](N3CCOCC3)C2)[nH]c2ccc(F)cc12`, the INHIBITION stood at 63.1%. `CCN(CC)S(=O)(=O)c1cc(Br)ccc1OC`: the INHIBITION amounted to -32.9%. On to `O=C(c1cnccn1)N1CCc2ncnc(-c3cccnc3)c2CC1`, for which the INHIBITION was determined as 32.7%.

With `CNC(=O)C1CCN(C(=O)CCn2cccn2)CC1`, the INHIBITION turned out to be 62.8%. Consider `COCc1nc2cc(NCc3ncc[nH]3)ccc2o1`, for which the INHIBITION worked out at -10.8%. As for `CCc1ccc(C(=O)N2CCCC(c3nn[nH]n3)C2)cc1` (stereo unspecified), the INHIBITION was determined as 67.4%. In the case of `Cc1nc(CN2CCCC(N(C)Cc3c(C)noc3C)C2)no1` (stereo unspecified), the INHIBITION worked out at 58%. On to `CNC(=O)c1cc(C)n(-c2ccccc2)n1`, for which the INHIBITION is 36.2%. Consider `CN(C)c1cncc(C2CCCN(c3cnccn3)C2)n1` (stereo unspecified), for which the INHIBITION is 17.77%. The figure for `Cc1cc(O)c(OCC(=O)Nc2nccs2)cn1` is -18%; for `CC(C)CCNC(=O)c1csc(NC2CC2)n1` it is -70.8%; for `CN(C)c1cc(CNC(=O)Nc2nccs2)ccn1` it is -0.219%. For the compound `Fc1cc(CN2CCOC3(CCOCC3)C2)ccc1Cl`, the INHIBITION was -27.8%. The figure for `Cn1cc2c(n1)C(COCC1CC1)CN(Cc1ccccn1)C2` (stereo unspecified) is 12.5%; for `CCOc1ccccc1CNC(=O)NCC(c1cnn(C)c1)N(C)C` (stereo unspecified) it is 62.8%; for `Cc1cc(N2CCc3cncnc3C2)n2nc(C(F)(F)F)nc2n1` it is 50.8%. Take `O=c1[nH]ccn1CCCN1CC=C(c2cnn(-c3ccccc3)c2)CC1`: the INHIBITION is -95.3%.

As to `Cc1csc(C2(NCC(O)COC(C)C)CCCC2)n1` (stereo unspecified), the INHIBITION is on record as 9.41%.

In the case of `CCC[C@@H]1CN(c2ncnc3ccsc23)C[C@H]1NS(C)(=O)=O`, the INHIBITION is -3.58%.

Take `CC(C)Oc1ccc2c(NC(=O)CNC(N)=O)nn(CC(F)(F)F)c2c1`: the INHIBITION is listed as 29.7%.
